Measured values: PubChem BioAssay AID1839 (Johns Hopkins Ion Channel Center, 2009)
Out of some 2,400 compounds screened, about 220 (9.2%) were called active. The full list was thinned out, with actives kept by preference. Values without a mark were called inactive.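 How the source made its calls: active means signal change above the mean of dofetilide-free buffer controls plus 3 SD, so a positive margin; inactive means the rest.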

assay: thallium signal changes without hERG – cell-based, CHO-K1 parental line, FluxOR thallium flux, counter-screen for hERG block protection project, confirmation (AID 1839); conditions: CHO-K1 parental cells, FluxOR thallium flux fluorescence; at 10 µM;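 further: compounds applied alone with no dofetilide to cells lacking hERG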

| Compound | signal change vs control minus 3*SD hit threshold (margin above threshold, higher = more increase) |
| --- | --- |
| Nn1c(SCC(=O)Nc2ccc(OC(F)F)cc2)nnc1-c1ccco1 | -27% |
| Cc1ccccc1Cn1nc(C)c(NC(=O)c2ccccc2)c1C | 11.5% (active) |
| O=c1c2cc(Cl)ccc2[nH]c(=S)n1Cc1cccs1 | -21.6% |
| COc1cccc(C=NCCCN=Cc2cccc(OC)c2O)c1O | 0.5% (active) |
| O=C(NC(=S)N1CCc2ccccc21)c1ccc(Br)o1 | -18.4% |
| CC(NC(=O)C1CCN(S(=O)(=O)c2cccc3cccnc23)CC1)c1ccccc1 (configuration not stated) | -31.3% |
| CC1(C)CC2CC(C)(CN2C(=S)NC(=O)c2ccccc2Cl)C1 (configuration not stated) | -14.7% |
| COc1ccc(C2N=C(c3ccccc3)C(C)(C)N2O)cc1 (configuration not stated) | -23.4% |
| COc1ccc2nc(NC(=S)NC(=O)c3ccco3)sc2c1 | 0.7% (active) |
| COc1ccc(NC(=S)NC(=O)c2csnn2)cc1 | 9.6% (active) |
| Cc1cc(C)c(C(=O)c2ccc(C(=O)N3CCCCC3)cc2)c(C)c1 | -37.3% |
| COc1cc(S(=O)(=O)NCC2COCCO2)ccc1-n1cnnn1 (configuration not stated) | -28.3% |
| COc1cccc(C(=O)CC(=O)C(=O)Nc2ccc(C)cc2Cl)c1 | -9.2% |
| COc1cc(OC)cc(C(=O)NC(=S)N(Cc2ccccc2)C(C)C)c1 | -1.3% |
| Cc1c(OC(C)C(=O)NCCN2CCOCC2)ccc2c3c(c(=O)oc12)CCC3 (configuration not stated) | -28.3% |
| COC(=O)C1CCCN1C(=O)COc1ccc(Cl)cc1Br (configuration not stated) | -25.2% |
| O=C(NC(=S)N1CCN(c2nc(-c3ccccc3)cs2)CC1)c1cncc(Br)c1 | -12.3% |
| Cc1ccc(NC(=O)CN2C(=O)S/C(=C\c3ccc(-c4cccc(C(=O)O)c4C)o3)C2=O)cc1 | -30.6% |
| O=C(NC(=S)Nc1nc(-c2ccc(Br)cc2)cs1)c1ccco1 | -20.8% |
| COc1ccccc1C(=O)NNC(=S)NC(=O)c1sc2ccccc2c1Cl | -27.2% |
| CCOC(=O)c1sc2nc(C)[nH]c(=S)c2c1C | -9.2% |

| Compound | signal change vs control minus 3*SD hit threshold (margin above threshold, higher = more increase) |
| --- | --- |
| CSC1=C(C#N)C(CC(C)C)C2=C(CCCC2=O)N1 (configuration not stated) | -26.3% |
| Cc1ccc(C(=O)NNC(=S)NC(=O)c2ccccc2)cc1 | -43.2% |
| CCOc1ccc(CC(C(N)=O)C(N)=O)cc1 | -32.5% |
| COc1ccc(C2/C(=C(/O)c3ccc(Br)cc3)C(=O)C(=O)N2C)cc1 (configuration not stated) | -34.2% |
| Cc1ccc(/C(O)=C/C(=O)C(=O)NC23CC4CC(CC(C4)C2)C3)cc1 | -22.7% |
| CCOC(=O)c1sc(NC(=S)NC(=O)c2ccc(OC)cc2)nc1C | -23.3% |
| COC(=O)c1sc(NC(=S)NC(=O)c2ccccc2F)nc1C | -6.2% |
| O=C(NC(=S)Nc1ccc(N2CCCCC2)cc1)c1cccs1 | -2.8% |
| CCOc1ccc2[nH]c(=O)c(CN(Cc3ccc(C)cc3)C(=O)N3CCCC3)cc2c1 | -28% |
| COc1cc(Br)cc(C=Nc2cccc(C(F)(F)F)c2)c1O | -8.3% |
| CC(C)(C)C(=O)NC(=S)N1CCOCC1 | -15.9% |
| CC(=O)c1ccc(S(=O)(=O)NCc2ccc(C(=O)N(C)CC(=O)Nc3cccc(F)c3)cc2)cc1 | -20.8% |
| CCc1ccc(C(C)NC(=O)C2CCCC2)cc1 (configuration not stated) | -18.1% |
| CCOC(=O)c1cnc(-n2nc(C)cc2C)nc1Nc1cccc(C(=O)O)c1 | -22.1% |
| CCOC(=O)C1=NN(C(=O)c2ccc(OC)cc2)C(O)(c2ccc(Cl)cc2)C1 (configuration not stated) | 14.4% (active) |
| S=c1nc(-c2ccccc2)c(-c2ccccc2)n[nH]1 | -37% |
| O=C(COC(=O)c1cc(Br)ccc1O)Nc1cccnc1Cl | -24.7% |
| O=C(NC(=S)N1CCc2ccccc21)c1ccccc1Cl | 9% (active) |
| CCOC(=O)c1c(-c2ccccc2)csc1NC(=S)NC | -10.9% |
| Oc1c(Cl)cc(Cl)cc1Sc1cc(Cl)cc(Cl)c1O | 53.5% (active) |
| O=C(N/N=C/c1cc(Cl)ccc1O)c1ccccc1Br | -21.5% |

| Compound | signal change vs control minus 3*SD hit threshold (margin above threshold, higher = more increase) |
| --- | --- |
| COc1ccc(OC)c(NC(=O)C(=S)NC2CCCCC2)c1 | -22.8% |
| Cc1nn(-c2cccc(C(F)(F)F)c2)c(Cl)c1/C=N/Nc1cccc(C(=O)O)c1 | -28.4% |
| Cc1[nH]n2c(=O)cc(C(C)C)nc2c1-c1ccccc1 | -21.7% |
| Cc1sc2nc(CN3CCOCC3)[nH]c(=S)c2c1C | 21.4% (active) |
| Cc1ccc(C(C)NC(=O)C2CCCC2)cc1C (configuration not stated) | 0.7% (active) |
| COc1ccccc1C(=O)NNC(=O)C(=O)NCc1ccccc1 | 3.6% (active) |
| S=c1[nH]c(-c2ccccc2)cs1 | 16.2% (active) |
| Cc1ccc(C)c(NC(=S)NNC(=O)c2csc3c2CCC(C)C3)c1 (configuration not stated) | -16.3% |
| CC1=C(C#N)C(Nc2cc(C)ccn2)(C(F)(F)F)C(=O)N1 (configuration not stated) | -31.1% |
| O=C(COc1ccccc1Cl)NC(=S)Nc1ccccc1N1CCCC1 | -25.7% |
| Cc1ccccc1-c1nnn(CC(=O)NCc2ccc3c(c2)OCO3)n1 | -37.1% |
| COc1ccccc1C(=O)NNC(=O)C(=O)Nc1ccc(C)c(Cl)c1 | 55.4% (active) |
| COc1ccc(OCC(=O)NNC(=O)C(=O)Nc2ccc(C)cc2)cc1 | -35.4% |
| Cc1cccc(C)c1NC(=S)NC(=O)c1ccc(Br)o1 | 18.7% (active) |
| O=C1c2ccccc2NC(c2ccc(Br)s2)N1O (configuration not stated) | 15.6% (active) |
| CCOc1ccc(C(=O)Nc2ccccc2C(=O)O)cc1 | -21.4% |
| COc1ccc(OC)c(NC(=O)C(=O)NNC(=O)C23CC4CC(CC(C4)C2)C3)c1 | 42.5% (active) |
| COc1ccc2nc(/N=C/c3c(C)[nH]n(-c4ccc(C)cc4)c3=O)sc2c1 | 62.6% (active) |
| S=c1[nH]cnc2scc(-c3ccc(Cl)cc3)c12 | -13.3% |
| O=C(NC(=S)NCCC1=CCCCC1)c1ccc(Br)o1 | -1.2% |
